Composite z-score data for 35 compounds are collected here from PubChem BioAssay.

Structures are written as SMILES.

For the assay, the system named is Noggin (protein binding on small-molecule microarray). In words: Noggin binders on small-molecule microarray, primary screen, biochemical, 635/667 nm fluorescence (AID 1095).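 Note: score merges 667 nm feature fluorescence with signal to noise over triplicate slides.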 Particulars: 635 nm fluorescence, higher = more signal.
In turn, `COC(=O)[C@@]1(Cc2ccc(F)cc2)[C@H]2c3cc(C(=O)N(C)C)n(CCc4ccc(O)c(O)c4)c3C[C@H]2CN1C(=O)c1ccccc1` displayed a composite z-score of -0.601.
Then `[N-]=[N+]=Nc1ccccc1C[C@]1(C(=O)N2CCOCC2)N=C(c2ccc(OCCCO)cc2)O[C@H]1c1ccccc1N=[N+]=[N-]`, with 1.61; and `COCCOC(=O)N1C(=O)[C@@]2(c3cc(C#CCCO)ccc31)[C@H](c1ccc(OCCO)cc1)N1[C@H](c3ccccc3)[C@H](c3ccccc3)OC(=O)[C@H]1[C@@H]2C(=O)N1CCCCCCC1`, with 1.49; and `COC(=O)C(CC#Cc1ccc2c(c1)[C@]1(C(=O)N2)[C@H](c2ccc(OCCO)cc2)N2[C@H](c3ccccc3)[C@H](c3ccccc3)OC(=O)[C@H]2[C@@H]1C(=O)N1CCCCCCC1)C(=O)OC`, with 1.84.
Then `O=C1C[C@@](C(=O)O)(c2ccc([N+](=O)[O-])cc2)[C@@H](c2ccc(CO)cc2)N1C1CCCCC1`, with 0.333; and `C=CC[C@]1(C(=O)NCC(O)CO)COC(c2ccc(OCCCO)cc2)=N1` (stereo not given in full), with -0.415.
In turn, `C=C(COC)C(=O)CC[C@H](OC(=O)c1cccnc1)c1ccc(OCCO)cc1` displayed a composite z-score of 1.22.
Regarding `C=CCNC(=O)[C@H]1[C@@H]2C(=O)O[C@@H](c3ccccc3)[C@@H](c3ccccc3)N2[C@@H](c2ccc(OCCO)cc2)[C@]12C(=O)Nc1ccccc12`, the composite z-score came out at 0.167.
As for `C=CC1c2cc(O)c(OC)cc2CCN1C` (stereo not given), the composite z-score is -0.542.
Then `CC1CC/C=C\[C@H]2OC34C=CCN(c5ccc(Cl)cc5)C(=O)[C@H]3N(CCCCCCO)C(=O)[C@]4(C)C2C(=O)O1` (stereo not given in full), with -0.914; and `CCCC=C(CCC)[C@@H](NC(=O)c1ccc(C(F)(F)F)cc1)c1ccc(C(F)(F)F)cc1`, with -0.0005.
Consider `Cc1ccccc1C(O)C1C=CC2C(=O)N(c3ccccc3)C(=O)C2N1Nc1ccccc1` (stereo not given), for which the composite z-score stood at 0.219.
`CCOC(=O)C[C@H]1[C@H](OC(=O)c2ccccc2-c2ccccc2)[C@@H](NC(=O)c2ccc3ccccc3c2)c2cc(OCCCO)ccc2N1C(=O)Cc1ccc(OC)cc1` yielded a composite z-score of -0.206.
Then `COc1ccc(C(=O)Nc2ccc3c(c2)[C@@]2(O[C@H](CCO)[C@@H]([Si](C)(C)c4ccc(OC)cc4)[C@@H]2C)C(=O)N3Cc2ccccc2)cc1`, with 1.32; and `COCCOC(=O)N1C(=O)[C@@]2(c3cc(C#CCC(C(=O)OC)C(=O)OC)ccc31)[C@H](c1ccc(O)cc1)N1[C@H](c3ccccc3)[C@H](c3ccccc3)OC(=O)[C@H]1[C@@H]2C(=O)Nc1nc2ccccc2s1`, with 1.39; and `C=C(COC)/C(=C/C[C@H](OC(C)=O)c1ccccc1OCCO)c1cc(C(=O)OC)ccc1OC`, with 0.485.
Then `O=C1[C@H]2C=C(I)[C@H](C[C@@H]2OCCCCCCO)[C@@]12CO2`, with 0.263; and `CCCCC(=C=CC[C@H](O)c1ccc(CO)o1)CCO`, with 1.31; and `COc1ccccc1CN1C(=O)c2ccccc2[C@](Cc2ccccc2I)(C(=O)NCC(C)C)[C@@H]1c1ccc(CO)cc1`, with -0.371.
Then `C=CCC(OC(C)=O)[C@@H]1[C@@H](N(Cc2ccc(-c3ccccc3)cc2)C(=O)c2cccc3ccccc23)c2cc(OCCCO)ccc2N1C(=O)Cc1ccc(OC)cc1` (stereo not given in full), with 0.417; and `CC(C)N1C(=O)c2ccccc2[C@](C)(C(=O)NCC(F)(F)F)[C@@H]1c1ccc(CO)cc1`, with -1.4.
`O=C1NC(=O)C2C1C=CC(C(O)c1ccc([N+](=O)[O-])cc1)N2Nc1ccccn1` (stereo not given) had a composite z-score of 0.241.
`CN1C(=O)C2C=CC(C(O)c3ccc(-c4ccccc4)s3)N(NC(=O)OC(C)(C)C)C2C1=O` (stereo not given) registered a composite z-score of -0.0619.
Then `CN(C)CCCNC(=O)[C@@]1(C)c2ccccc2C(=O)N(Cc2ccc(OC(F)(F)F)cc2)[C@H]1c1ccc(CO)cc1`, with -0.552; and `COCCCNC(=O)[C@@]1(CCS(=O)(=O)c2ccccc2)COC(c2ccc(OCCCO)cc2)=N1`, with 0.878; and `COC(=O)[C@@]1(Cc2ccc(OC)cc2)[C@H]2c3cc(C(=O)N4CCCC4)n(Cc4ccc(C(F)(F)F)nc4)c3C[C@H]2CN1C(=O)c1ccccc1`, with 0.113.
Compound `COC(=O)C(CC#Cc1ccc2c(c1)[C@]1(C(=O)N2)[C@H](c2ccccc2OCCO)N2[C@H](c3ccccc3)[C@H](c3ccccc3)OC(=O)[C@H]2[C@@H]1C(=O)N1CCc2cc(OC)c(OC)cc2C1)C(=O)OC` had a composite z-score of 1.08.
Then `COc1ccc(C(O)C2C=CC3C(=O)N(C)C(=O)C3N2N(c2ccccc2)c2ccccc2)cc1` (stereo not given), with 0.269; and `COCCOC(=O)N1C(=O)[C@@]2(c3cc(C#CCC(C(=O)OC)C(=O)OC)ccc31)[C@H](C(=O)Nc1nc3ccccc3s1)[C@H]1C(=O)O[C@H](c3ccccc3)[C@H](c3ccccc3)N1[C@@H]2c1ccc(O)cc1`, with 0.92; and `CC(C)(C)N1CC=CC23O[C@@H]4C=CCCOC(=O)C4[C@H]2C(=O)N(CCCCCCO)[C@@H]3C1=O` (stereo not given in full), with -0.679.
Consider `O=C1C[C@@](C(=O)NCc2ccccc2)(c2ccc([N+](=O)[O-])cc2)[C@@H](c2ccc(CO)cc2)N1C1CCCCC1`, for which the composite z-score came to 0.65.
Then `Cc1ccc(S[C@]2(C(=O)NCc3ccccc3)CC(=O)N(Cc3ccccc3C(F)(F)F)[C@@H]2c2ccc(CO)cc2)cc1`, with -1.16.
Then `COCCOC(=O)N1C(=O)[C@@]2(c3cc(C#CCCO)ccc31)[C@H](C(N)=O)[C@H]1C(=O)O[C@H](c3ccccc3)[C@H](c3ccccc3)N1[C@@H]2c1ccccc1OCCO`, with 0.989; and `CC(C)=C1C(=O)C(c2ccccc2)=C2CN3C(=O)N(CCc4ccccc4)C(=O)[C@]3(C)[C@H]21`, with -0.335; and `CC(C)(C)OC(=O)CC[C@@]1(C(=O)NCCN2CCOCC2)N=C(c2ccc(OCCCO)cc2)O[C@@H]1c1ccccc1CN=[N+]=[N-]`, with 0.167.
